Results filed as inconclusive are left out. Active and inactive are the calls of the source. Calls come from the whole dose curve; as a rule, active = well fitted inhibition curve with a large enough effect; inconclusive = small, poorly fitted or top-dose-only effect; inactive = flat fitted curve, though single readings scatter.
Target: DNA repair nuclease/redox regulator APEX1 (Homo sapiens) (UniProt P27695)
Test: qHTS Validation Assay for Inhibitors of the Human Apurinic/apyrimidinic Endonuclease 1 (APE1) (AID 1705;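 note: TAMRA fluorescence gain over two minutes as APE1 cuts a quenched THF abasic duplex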)
Settings: purified APE1 endonuclease activity, fluorescence, titration; series mostly up to 57.1 µM
Summary of the method: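 qHTS, 1536-well. APE1 + cpd 15 min RT → 50 nM TAMRA/BHQ-2 THF-abasic dsDNA substrate → kinetic fluorescence, 3 reads/60 s; delta(read3−read1) = reaction progress. No-enzyme buffer = negative control.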

Sequence of DNA repair nuclease/redox regulator APEX1 (Homo sapiens) (P27695 whole entry, looked up): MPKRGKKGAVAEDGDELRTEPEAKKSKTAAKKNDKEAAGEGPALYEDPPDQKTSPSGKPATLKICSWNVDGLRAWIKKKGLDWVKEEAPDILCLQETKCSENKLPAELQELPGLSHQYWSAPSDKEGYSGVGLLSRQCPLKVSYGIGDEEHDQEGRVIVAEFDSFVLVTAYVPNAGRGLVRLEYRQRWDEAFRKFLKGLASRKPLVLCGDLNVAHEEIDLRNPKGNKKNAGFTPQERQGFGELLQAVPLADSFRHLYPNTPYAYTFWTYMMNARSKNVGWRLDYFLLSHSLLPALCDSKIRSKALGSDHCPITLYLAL

Row | SMILES | outcome
1 | OCc1ccc(-c2nn(Cc3ccccc3)c3ccccc23)o1 | inactive
2 | CC(C)NCC(O)c1ccc(NS(C)(=O)=O)cc1 (configuration not stated) | inactive
3 | O=C(O)C1CCCN(CCC=C(c2ccccc2)c2ccccc2)C1 (configuration not stated) | inactive
4 | CC1=C(C(=O)O)N2C(=O)[C@@H](NC(=O)C(N)c3ccccc3)[C@H]2SC1 (some centres not stated) | inactive
5 | CCN1CCCC1CNC(=O)c1cc(S(N)(=O)=O)ccc1OC (configuration not stated) | inactive
6 | CCN(CC)CC#CCOC(=O)C(O)(c1ccccc1)C1CCCCC1 (configuration not stated) | inactive
7 | CCCCS(=N)(=O)CCC(N)C(=O)O (configuration not stated) | inactive

Source: PubChem BioAssay (NCATS)
